From PubChem BioAssay (NCI) come the findings set out here.

Compounds without any hit were thinned out: in the full panel of roughly 83,000, 20% have a hit.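 Growth was measured after 48 h exposure to one concentration of compound in 96-well plates. Values under 10 count as active.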 Values without a mark were called inactive. Calls of active or inactive are those of the source.

Some test systems named below: NCI-H23 lung; NCI-H226 lung; NCI-H322M lung; HOP-62 NSCLC; NCI-H460 lung; NCI-H522 lung; A549/ATCC NSCLC; 786-0 renal; DU-145 prostate; K-562 leukemia; MALME-3M melanoma; MDA-MB-231 breast; SF-268 CNS; SF-295 CNS; SF-539 CNS; UACC-257 melanoma; M14 melanoma; HCT-15 colon; RXF 393 renal; COLO 205 colon.
Common to all, as to test: NCI-60 one-dose screen, 48 h (100 = growth as untreated, 0 = no growth, -100 = all killed)
What all share (details): 10 µM

As for `COc1ccc(/C(=C2/O[C@@H]([C@H]3COC(C)(C)O3)[C@H]3OC(C)(C)O[C@@H]23)c2cc(OC)c(OC)c(OC)c2)cc1O`, the growth in the assay with NCI-H23 lung is 81.2%; in the assay with NCI-H226 lung, 113%; in the assay with NCI-H322M lung it was 91.5%; in the assay with HOP-62 NSCLC it was 91.3%; in the assay with NCI-H460 lung, 104%; with NCI-H522 lung it was 51.8%. Besides, the growth in the assay with A549/ATCC NSCLC was 80.1%; in the assay on 786-0 renal it was 86.3%; in the assay on DU-145 prostate, 45.6%; in the assay on K-562 leukemia, 10.2%; in the assay with MALME-3M melanoma, 69.6%; in the assay with MDA-MB-231 breast, 54.5%. Also, the growth with SF-268 CNS was 37.8%; in the assay with SF-295 CNS it was 77.6%; in the assay on SF-539 CNS, 21.5%; in the assay with UACC-257 melanoma it was 126%; with M14 melanoma, 19.5%; with HCT-15 colon, 32.5%.
`COc1ccc(OC)c(/C=C/c2nc(SC)n(-c3ccc(Cl)cc3)n2)c1`: the growth in the assay on NCI-H23 lung is 59.7%; with NCI-H226 lung, 70.9%; in the assay on NCI-H322M lung, 73.3%; in the assay on HOP-62 NSCLC it was 90.3%; in the assay with NCI-H460 lung, 85.2%; in the assay on NCI-H522 lung, 81.6%. Also, the growth in the assay on A549/ATCC NSCLC was 64.8%; in the assay on 786-0 renal it was 86.8%; with DU-145 prostate, 93.9%; in the assay on K-562 leukemia, 30.7%; in the assay with MALME-3M melanoma, 44.8%; in the assay on MDA-MB-231 breast it was 91.7%. Further, the growth was 59.7% with RXF 393 renal; 91.7% with SF-268 CNS; 46.8% with SF-295 CNS; 88.5% in the assay on SF-539 CNS; 87.3% in the assay on UACC-257 melanoma; 60% in the assay with M14 melanoma. The growth with HCT-15 colon was 58.9%.
`CCOC(=O)c1ccoc1`: the growth was 103% in the assay with NCI-H23 lung; 101% in the assay with NCI-H226 lung; 85.1% in the assay on NCI-H322M lung; 97.8% in the assay on HOP-62 NSCLC; 101% with NCI-H460 lung; 91.1% in the assay on NCI-H522 lung. Moreover, the growth is 96.9% with A549/ATCC NSCLC; 99.1% in the assay with 786-0 renal; 109% in the assay on DU-145 prostate; 93.8% in the assay with K-562 leukemia; 100% in the assay on MALME-3M melanoma; 128% in the assay with MDA-MB-231 breast. The growth with RXF 393 renal is 110%; in the assay with SF-268 CNS, 108%; with SF-295 CNS, 108%; in the assay with SF-539 CNS it was 95.6%; with UACC-257 melanoma, 80.3%; with M14 melanoma, 106%. Further, the growth with HCT-15 colon was 97%.
`CC1(O)CCC2CC3OC3(C)CCC3OC3(C)CCC1C2(C)C` (stereo unspecified): the growth in the assay on NCI-H23 lung is 105%; with NCI-H226 lung, 108%; in the assay with NCI-H322M lung, 114%; in the assay on HOP-62 NSCLC it was 98.8%; with NCI-H460 lung, 112%; in the assay with NCI-H522 lung it was 98.1%. For the same compound, the growth with A549/ATCC NSCLC was 90.7%; with 786-0 renal it was 99.7%; with COLO 205 colon, 106%; in the assay on K-562 leukemia, 113%; with MALME-3M melanoma, 110%; with MDA-MB-231 breast, 102%. For the same compound, the growth in the assay on SF-268 CNS is 107%; in the assay with SF-295 CNS, 89.6%; in the assay on SF-539 CNS it was 119%; in the assay on M14 melanoma it was 103%; in the assay on HCT-15 colon it was 105%.
As for `Nc1nc(Nc2ccccc2)n[nH]1`, the growth with NCI-H23 lung was 94.7%; in the assay with NCI-H226 lung, 96.8%; with NCI-H322M lung, 108%; in the assay with HOP-62 NSCLC, 92.3%; in the assay with NCI-H460 lung, 108%; with NCI-H522 lung, 17.7%. Also, the growth is 34.8% with A549/ATCC NSCLC; 101% in the assay with 786-0 renal; 117% with DU-145 prostate; 98.6% with K-562 leukemia; 98.5% in the assay on MALME-3M melanoma; 105% with MDA-MB-231 breast. The growth in the assay with RXF 393 renal is 104%; in the assay with SF-268 CNS, 112%; with SF-295 CNS, 98.1%; in the assay with SF-539 CNS, 94.2%; in the assay with UACC-257 melanoma, -7.13% (active); in the assay on M14 melanoma, 96.5%. Also, the growth with HCT-15 colon was 93.8%.
In the case of `FC(F)(F)c1ccc(-c2cnc(-n3cc(COCCN4CCCCC4)nn3)nc2NC2CCCCCC2)cc1`, the growth was 67.7% in the assay with NCI-H23 lung; 78.7% with NCI-H226 lung; 54.4% in the assay on NCI-H322M lung; 52.4% in the assay with HOP-62 NSCLC; -68.3% (active) in the assay on NCI-H460 lung; -12.8% (active) in the assay with NCI-H522 lung. Also, the growth with A549/ATCC NSCLC is 10.6%; in the assay with 786-0 renal, 51.1%; in the assay with DU-145 prostate it was 57.7%; with K-562 leukemia, -48.4% (active); in the assay with MALME-3M melanoma, -86.3% (active); with MDA-MB-231 breast, 11.1%. For the same compound, the growth in the assay on RXF 393 renal is -3.46% (active); with SF-268 CNS it was 33.2%; with SF-295 CNS it was -56.8% (active); with SF-539 CNS, -66.8% (active); in the assay with UACC-257 melanoma, -89.7% (active); in the assay with M14 melanoma, -87.6% (active). In addition, in the assay on HCT-15 colon, the growth is 3.73% (active).
With `N#Cc1cc(-c2cc3ccccc3o2)oc1N`, the growth is 11.4% with NCI-H23 lung; 17.4% in the assay with NCI-H226 lung; 2.76% (active) with NCI-H322M lung; 20% in the assay on HOP-62 NSCLC; 9.76% (active) in the assay on NCI-H460 lung; -4.4% (active) in the assay with NCI-H522 lung. For the same compound, the growth in the assay with A549/ATCC NSCLC is -5.69% (active); with 786-0 renal, 11.7%; in the assay on COLO 205 colon, 12.9%; in the assay with K-562 leukemia it was 2.52% (active); in the assay on MALME-3M melanoma it was -5.2% (active); in the assay with MDA-MB-231 breast, -27.1% (active). In addition, the growth with SF-268 CNS was 29%; in the assay with SF-295 CNS it was -28.1% (active); in the assay on SF-539 CNS it was -45% (active); in the assay on M14 melanoma, 26.4%; with HCT-15 colon, 9.98% (active).
With `CSc1cc(SC)ncn1`, the growth with NCI-H23 lung is 120%; in the assay with NCI-H226 lung, 107%; with NCI-H322M lung, 105%; with HOP-62 NSCLC, 108%; in the assay with NCI-H460 lung, 119%; in the assay on NCI-H522 lung, 100%. In addition, the growth in the assay with A549/ATCC NSCLC is 105%; in the assay with 786-0 renal, 103%; with DU-145 prostate, 115%; in the assay with K-562 leukemia, 96.6%; with MDA-MB-231 breast, 95.7%; in the assay with RXF 393 renal, 124%. The growth is 112% with SF-268 CNS; 102% in the assay on SF-295 CNS; 98.1% in the assay on SF-539 CNS; 104% in the assay with UACC-257 melanoma; 112% in the assay on M14 melanoma; 98.2% in the assay on HCT-15 colon.
